KCNQ2 enhance: potentiators of rat KCNQ2 potassium channel | O88943 | CHO-K1 KCNQ2, FluxOR thallium flux fluorescence; hits give high values | B-score at 10 µM | 310,000 tested, 0.54% active | AID 2239;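 active = fluorescence ratio B-score at least 3 SD of library B-scores, with initial fluorescence B-score within 3 of them, cut at about 5.3 in these data; same plate scores as AID 2156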;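 note: B-score of peak minus minimum over baseline fluorescence ratio after K+ and Tl+ stimulus; positive B-score means potentiation of KCNQ2 with more thallium influx and brighter signal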
KCNQ2 inh: KCNQ2 (rat) channel inhibition. O88943. CHO-K1 KCNQ2, FluxOR thallium flux, 20 min; hits give low values. B-score at 10 µM. 310,000 tested, 1.1% active;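 active = fluorescence ratio B-score at most minus 3 library SDs, with starting brightness B-score within 2 library SDs, cut at about -5.5 in these data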
Kir21 conf inh: confirmation of mouse Kir2.1 potassium channel inhibitors | 2,300 tested, 41% active | Kir2.1-expressing cells, FluxOR thallium flux fluorescence; hits give low values | shares compounds with KCNQ2 enhance | Tl flux remaining, % of negative control (hits give low values), % at 10 µM;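 active = Primary-screen hit whose thallium flux fell at least 3 control SD below untreated wells in both duplicates, with normal baseline fluorescence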;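 note: 0% = blank wells without stimulus and 100% = stimulated no-compound controls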
HEK293 Tl flux: counter-screen for Kir2.1 inhibitors: effect in parental HEK293 cells; shares compounds with KCNQ2 enhance; FluxOR thallium flux fluorescence; 0% = unstimulated blank wells; FluxOR signal as % of negative control (100 = no effect), % at 10 µM; 2,300 tested, 19% active;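 active = dye signal at least 3 control SD above or below untreated wells in both duplicates, raw fluorescence within 3, either direction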;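 note: percent is based on the flux ratio of peak minus minimum fluorescence over baseline F0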
CHO-K1 Tl ctr: parental CHO-K1 activity in KCNQ2 potentiator counter-screen | shares compounds with KCNQ2 enhance | parental CHO-K1 cells, FluxOR thallium flux fluorescence; zero = vehicle mean+3SD, 100% = vehicle-minus-blank window | activity increase over 3SD of controls, % at 10 µM | 1,200 tested, 43% active | AID 2282;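 active = signal rise of at least 3 SD above the untreated control mean, in both duplicate wells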;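 note: counter screen of KCNQ2 potentiator hits so any rise reflects channel-independent effects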
KCNQ1 pot spec: selectivity of KCNQ2 potentiators: effect on human KCNQ1; shares compounds with KCNQ2 enhance; CHO KCNQ1 stable, FluxOR thallium flux fluorescence; beyond 3SD, as % of vehicle-control signal; activation over 3SD threshold, % at 10 µM; 1,200 tested, 28% active; AID 2283;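 active = fluorescence ratio rise of at least 3 SD of vehicle wells above their mean, in both replicate wells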;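 note: 0% = vehicle mean plus 3 SD and 100% = vehicle minus unstimulated blank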
KCNQ2 pot confirm: confirmation of rat KCNQ2 potassium channel potentiators | potentiation, less the hit threshold, % at 10 µM | 1,200 tested, 68% active | CHO-KCNQ2 cells, FluxOR thallium flux fluorescence | shares compounds with KCNQ2 enhance;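 active = fluorescence ratio rising 3 SD or more over the vehicle control mean in both replicates, plus primary screen hit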;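 note: peak minus minimum thallium fluorescence divided by baseline after K/Tl stimulus; 0% = vehicle mean plus 3 SD and 100% = vehicle minus unstimulated blank difference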
Kir21 spec: tests whether KCNQ2 potentiators also affect mouse Kir2.1; shares compounds with KCNQ2 enhance; HEK293 Kir2.1, FluxOR thallium flux fluorescence; AID 2345; activity over 3SD threshold, % at 10 µM; 1,200 tested, 2% active;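 active = fluorescence ratio rise of at least 3 SD above the vehicle-control mean, seen in both replicates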;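 note: 0% = vehicle mean plus 3 SD and 100% = vehicle minus no-stimulus blank window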
KCNQ2 W236L MoA: KCNQ2 potentiators acting on retigabine-insensitive rat KCNQ2 W236L mutant; shares compounds with KCNQ2 enhance; CHO KCNQ2-W236L, automated patch clamp current; current increase over 3SD of negative controls (%), hits give high values, % at 25 µM; 940 tested, 10% active;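 active = current increase at least 3 SD of the untreated controls above them in both duplicate recordings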
* marks the source's active call; other numbers are inactive results; i = inactive; . = no result shown. This is a sample that favours compounds with a hit; in the whole collection about 1.6% have one here.

SMILES | KCNQ2 enhance | KCNQ2 inh | Kir21 conf inh | HEK293 Tl flux | CHO-K1 Tl ctr | KCNQ1 pot spec | KCNQ2 pot confirm | Kir21 spec | KCNQ2 W236L MoA
CN(C)CCN(Cc1ccccc1)C(=O)[C@H](Cc1ccccc1)N1C(=O)c2ccccc2C1=O | 0.91 | i | 69%* | i | . | . | . | . | .
O=c1c2cc(Cl)ccc2[nH]c(=S)n1Cc1ccco1 | . | i | . | . | . | . | . | . | .
Cc1ccccc1C(=O)N(C)Cc1ccccc1 | . | i | . | . | . | . | . | . | .
CCc1nc2ccccc2n1CCc1ccccc1 | . | i | . | . | . | . | . | . | .
CC(C)NCC(O)Cn1c2c(c3ccccc31)CCc1c-2cnn1-c1ccccc1 (configuration not stated) | . | i | 54%* | i | . | . | . | . | .
Cc1ccc(C(C)C)c(OCC(=O)NNC(=O)CC2OC(=O)c3ccccc32)c1 (configuration not stated) | . | i | . | . | . | . | . | . | .
CC(C)CC(C(=O)NC1CCCCC1)N(Cc1cccs1)C(=O)c1snc(C(N)=O)c1N (configuration not stated) | . | i | . | . | . | . | . | . | .
CCCCCCCCCCOC(=O)Cn1c(COc2ccccc2)[n+](C)c2ccccc21 | . | i | i | i | . | . | . | . | .
COc1ccc(NC(=O)CSCC(=O)Nc2cc(Cl)ccc2N2CCCC2)cc1 | 7.1* | i | i | i | -7 | 66* | 6.3* | -44 | i
CC1(C)CC(=O)C(C(C2=C(O)CC(C)(C)CC2=O)c2ccco2)C(=O)C1 (configuration not stated) | 5.4* | i | i | i | 135* | -10 | 42* | -44 | i
Cc1ccc(CNCCC2=CCCCC2)cc1 | 0.75 | i | 38%* | 68%* | . | . | . | . | .
O=C(O)[C@@H]1CCCC[C@@H]1C(=O)N1CCc2ccccc2C1CN1C(=O)c2ccccc2C1=O (some centres not stated) | . | i | . | . | . | . | . | . | .
CCOC(=O)CCSc1nc(C(C)(C)C)cc(C(F)(F)F)c1C#N | . | i | . | . | . | . | . | . | .
Cc1cccc(OCC(=O)Nc2ccccc2N2CCCCC2)c1 | . | i | . | . | . | . | . | . | .
CCCCCCCCCCOC(=O)Cn1c(COc2ccccc2OC)[n+](C)c2ccccc21 | . | i | i | i | . | . | . | . | .
CC1=C(C(=O)O)N2C(=O)C(NC(=O)c3ccccc3Cl)C2SC1 (configuration not stated) | 13* | i | i | i | 4.5* | -24 | -9 | -32 | .
CCn1c(CNC(=O)c2ccccc2Br)nnc1SCC(=O)Nc1nncs1 | 0.17 | i | . | . | . | . | . | . | .
Fc1ccc(C2CCNCC2COc2ccc3c(c2)OCO3)cc1 (configuration not stated) | -6.2 | -6.2* | 48%* | i | . | . | . | . | .
CN(C(=O)Nc1ccccc1)C1CCCc2ccccc21 (configuration not stated) | . | i | . | . | . | . | . | . | .
Cc1cc(NC(=O)c2cc(-c3ccc(C)s3)nc3ccccc23)no1 | . | i | . | . | . | . | . | . | .
Cc1ccc(Cl)cc1NC(=O)C1CC1c1ccccc1 (configuration not stated) | 6.2* | i | i | i | -14 | -13 | -1 | -39 | i
CCOC(=O)CSC1=C(C#N)C(c2ccc(F)cc2)C(C(C)=O)=C(C)N1 (configuration not stated) | 8.1* | i | i | i | 14* | -20 | 4.6* | -44 | i
COc1cccc(CNc2ccc3[nH]c(=O)[nH]c3c2)c1OCc1ccc(F)cc1 | 4.1 | i | . | . | . | . | . | . | .
Nc1[nH]n2c(=O)cc(-c3ccccc3)nc2c1N=Nc1ccccc1 | 6.6* | i | i | i | -28 | -25 | 9.8* | -21 | i
Cc1ccc(C2CC(=O)NC(SCc3ccccc3)=C2C#N)o1 (configuration not stated) | . | i | 44%* | i | . | . | . | . | .
CN(Cc1ccccc1F)C(=O)COc1ccc(C(=O)c2ccccc2)cc1 | . | i | . | . | . | . | . | . | .
Cc1ccnc(NC(=O)CCC(=O)N(CC(=O)NC(C)(C)C)c2ccc(F)c(Cl)c2)c1 | . | i | . | . | . | . | . | . | .

Bioassay records as filed in PubChem BioAssay.
